Experimental data from the supplement of paper PMC11634586.
Unmarked numbers belong to inactive results.

tested on: NCI-H1688; test: inhibition of cell viability relative to untreated control (fraction); higher = stronger growth inhibition, active = 0.5 or more; conditions: 30 µM; 24 h
Method in brief: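 After seeding at 3 × 10^3 cells/well in 96-well plates and a 24 h wait, NCI-H1688 small cell lung cancer cells received a natural compound library (TargetMol) at 30 µM for 24 h, kept at 37°C with 5% CO2. Triplicate readings of Cell Counting Kit-8 absorbance at 450 nm measured viability. Each value is the inhibition of cell viability as a fraction, derived from viability normalised to untreated cells.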

Row | Structure (SMILES) | inhibition of cell viability
1 | O=C(O)[C@H]1O[C@@H](Oc2cc3oc(-c4ccc(O)cc4)cc(=O)c3c(O)c2O)[C@H](O)[C@@H](O)[C@@H]1O [Scutellarin] | -0.14
2 | Cc1ncc(CSSCc2cnc(C)c(O)c2CO)c(CO)c1O [Pyrithioxin] | 0.0153
3 | CC(C)=CCC[C@](C)(O)[C@H]1CC[C@]2(C)[C@@H]1[C@H](O)C[C@@H]1[C@@]3(C)CC[C@H](O)C(C)(C)[C@@H]3[C@@H](O[C@@H]3O[C@H](CO)[C@@H](O)[C@H](O)[C@H]3O[C@@H]3O[C@@H](C)[C@H](O)[C@@H](O)[C@H]3O)C[C@]12C [Ginsenoside Rg2] | 0.155
4 | OCc1ccc(O[C@@H]2O[C@H](CO)[C@@H](O)[C@H](O)[C@H]2O)cc1 [Gastrodin] | -0.283
